Experimental data published in the supplement of paper PMC8728848.
About 410 targets per protein were measured; listed, in parts, are those with the strongest signals and a random draw of the rest.

Assays:
Assay in all cases: glycan array binding signal (z-score within array); higher = stronger binding
Settings in all cases: glycan notation: IUPAC condensed, linker removed
[1] = target: Fuc(a1-2)Gal(b1-4)GlcNAc(b1-2)[Fuc(a1-2)Gal(b1-4)GlcNAc(b1-4)]Man(a1-3)[Fuc(a1-2)Gal(b1-4)GlcNAc(b1-2)Man(a1-6)]Man(b1-4)GlcNAc(b1-4)GlcNAc
How it was run: (§1)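 The binding signal is a Z-score computed within each array. Data were drawn from 3228 arrays in the Consortium for Functional Glycomics database, restricted to those with a known protein sequence. Scores were averaged over arrays of the same protein sequence at different concentrations or buffers, and over linkers, and negative values can be taken as non-binding.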

[2] = target: Fuc(a1-2)Gal(b1-4)GlcNAc(b1-6)GalNAc
How it was run: as §1

[3] = target: Fuc(a1-2)Gal(b1-4)[Fuc(a1-3)]GlcNAc(b1-2)[Fuc(a1-2)Gal(b1-4)[Fuc(a1-3)]GlcNAc(b1-4)]Man(a1-3)[Fuc(a1-2)Gal(b1-4)[Fuc(a1-3)]GlcNAc(b1-2)Man(a1-6)]Man(b1-4)GlcNAc(b1-4)GlcNAc
How it was run: as §1

[4] = target: Fuc(a1-2)Gal(b1-4)[Fuc(a1-3)]GlcNAc(b1-3)Gal(b1-4)[Fuc(a1-3)]GlcNAc(b1-3)Gal(b1-4)[Fuc(a1-3)]GlcNAc
How it was run: as §1

[5] = target: Fuc(a1-2)Gal6S(b1-3)GlcNAc
How it was run: as §1

[6] = target: Fuc(a1-2)Gal6S(b1-4)Glc
How it was run: as §1

[7] = target: Fuc(a1-2)[Gal(a1-4)]Gal(b1-4)GlcNAc
How it was run: as §1

[8] = target: Fuc(a1-3)[Gal(b1-4)]GlcNAc
How it was run: as §1

[9] = target: Fuc(a1-3)[Gal(b1-4)]GlcNAc(b1-2)Man
How it was run: as §1

[10] = target: Gal(a1-3)Gal(b1-3)GlcNAc(b1-2)Man(a1-3)[Gal(a1-3)Gal(b1-3)GlcNAc(b1-2)Man(a1-6)]Man(b1-4)GlcNAc(b1-4)GlcNAc
How it was run: as §1

[11] = target: Gal(a1-3)Gal(b1-4)GlcNAc
How it was run: as §1

[12] = target: Gal(a1-3)Gal(b1-4)GlcNAc(b1-2)Man(a1-3)[Gal(a1-3)Gal(b1-4)GlcNAc(b1-2)Man(a1-6)]Man(b1-4)GlcNAc(b1-4)GlcNAc
How it was run: as §1

[13] = target: Gal(a1-3)Gal(b1-4)[Fuc(a1-3)]GlcNAc
How it was run: as §1

[14] = target: Gal(a1-3)[Gal(a1-4)]Gal(b1-4)GlcNAc
How it was run: as §1

[15] = target: Gal(a1-4)Gal(b1-3)GlcNAc(b1-2)Man(a1-3)[Gal(a1-4)Gal(b1-3)GlcNAc(b1-2)Man(a1-6)]Man(b1-4)GlcNAc(b1-4)GlcNAc
How it was run: as §1

[16] = target: Gal(a1-4)Gal(b1-4)GlcNAc
How it was run: as §1

[17] = target: Gal(a1-4)Gal(b1-4)GlcNAc(b1-2)Man(a1-3)[Gal(a1-4)Gal(b1-4)GlcNAc(b1-2)Man(a1-6)]Man(b1-4)GlcNAc(b1-4)GlcNAc
How it was run: as §1

[18] = target: Gal(a1-4)Gal(b1-4)GlcNAc(b1-3)Gal(b1-4)Glc
How it was run: as §1

[19] = target: Gal(a1-4)GlcNAc
How it was run: as §1

[20] = target: Gal(b1-3)Gal(b1-4)GlcNAc(b1-2)Man(a1-3)[Gal(b1-3)Gal(b1-4)GlcNAc(b1-2)Man(a1-6)]Man(b1-4)GlcNAc(b1-4)GlcNAc
How it was run: as §1

[21] = target: Gal(b1-3)GalNAc(b1-3)Gal(a1-4)Gal(b1-4)Glc
How it was run: as §1

[22] = target: Gal(b1-3)GlcNAc(b1-3)Gal(b1-4)Glc
How it was run: as §1

[23] = target: Gal(b1-4)GlcNAc(b1-2)Man(a1-6)[Man(a1-3)]Man(b1-4)GlcNAc(b1-4)GlcNAc
How it was run: as §1

[24] = target: Gal3S(b1-3)GlcNAc
How it was run: as §1

[25] = target: Gal3S(b1-3)[Fuc(a1-4)]GlcNAc
How it was run: as §1

[26] = target: GalNAc(b1-3)Gal(a1-4)Gal(b1-4)GlcNAc(b1-3)Gal(b1-4)Glc
How it was run: as §1

[27] = target: GalNAc(b1-4)GlcNAc
How it was run: as §1

[28] = target: GlcNAc(a1-4)Gal(b1-4)GlcNAc(b1-3)Gal(b1-4)Glc
How it was run: as §1

[29] = target: GlcNAc(a1-4)Gal(b1-4)GlcNAc(b1-3)Gal(b1-4)[Fuc(a1-3)]GlcNAc(b1-3)Gal(b1-4)[Fuc(a1-3)]GlcNAc
How it was run: as §1

[30] = target: GlcNAc(b1-2)Man(a1-3)[GlcNAc(b1-2)Man(a1-6)]Man(b1-4)GlcNAc(b1-4)[Fuc(a1-6)]GlcNAc
How it was run: as §1

[31] = target: GlcNAc(b1-2)[GlcNAc(b1-6)]Man(a1-6)[GlcNAc(b1-2)Man(a1-3)]Man(b1-4)GlcNAc(b1-4)[Fuc(a1-6)]GlcNAc
How it was run: as §1

[32] = target: GlcNAc(b1-3)Gal(b1-4)GlcNAc(b1-3)GalNAc
How it was run: as §1

[33] = target: GlcNAc(b1-3)[GlcNAc(b1-4)][GlcNAc(b1-6)]GlcNAc
How it was run: as §1

[34] = target: Man(a1-2)Man(a1-3)Man
How it was run: as §1

[35] = target: Neu5Ac(a2-3)Gal(b1-4)GlcNAc(b1-2)Man(a1-3)[GlcNAc(b1-4)][Neu5Ac(a2-3)Gal(b1-4)GlcNAc(b1-2)Man(a1-6)]Man(b1-4)GlcNAc(b1-4)GlcNAc
How it was run: as §1

[36] = target: Neu5Ac(a2-3)Gal(b1-4)GlcNAc(b1-3)Gal(b1-4)[Fuc(a1-3)]GlcNAc
How it was run: as §1

[37] = target: Neu5Ac(a2-3)[GalNAc(b1-4)]Gal(b1-4)Glc
How it was run: as §1

[38] = target: Neu5Ac(a2-6)Gal(b1-4)GlcNAc6S
How it was run: as §1

[39] = target: Neu5Gc(a2-8)Neu5Ac(a2-3)Gal(b1-4)GlcNAc
How it was run: as §1

B1: PA-IL (Pseudomonas aeruginosa), Q05097 (protein)
chain: MAWKGEVLANNEAGQVTSIIYNPGDVITIVAAGWASYGPTQKWGPQGDREHPDQGLICHDAFCGALVMKIGNSGTIPVNTGLFRWVAPNNVQGAITLIYNDVPGTYGNNSGSFSVNIGKDQS
[1]
  glycan array binding signal (z-score): -0.197
[2]
  glycan array binding signal (z-score): -0.201
[3]
  glycan array binding signal (z-score): -0.185
[4]
  glycan array binding signal (z-score): -0.213
[5]
  glycan array binding signal (z-score): -0.225
[6]
  glycan array binding signal (z-score): -0.229
[7]
  glycan array binding signal (z-score): 5.44
[8]
  glycan array binding signal (z-score): -0.224
[9]
  glycan array binding signal (z-score): -0.233
[10]
  glycan array binding signal (z-score): 0.015
[11]
  glycan array binding signal (z-score): 5.08
[12]
  glycan array binding signal (z-score): 6.97
[13]
  glycan array binding signal (z-score): 5.02
[14]
  glycan array binding signal (z-score): 6.55
[15]
  glycan array binding signal (z-score): 7.29
[16]
  glycan array binding signal (z-score): 4.79
[17]
  glycan array binding signal (z-score): 8.23
[18]
  glycan array binding signal (z-score): 5.73
[19]
  glycan array binding signal (z-score): 3.63
[20]
  glycan array binding signal (z-score): 7.65
[21]
  glycan array binding signal (z-score): -0.228
[22]
  glycan array binding signal (z-score): -0.228
[23]
  glycan array binding signal (z-score): -0.237
[24]
  glycan array binding signal (z-score): -0.229
[25]
  glycan array binding signal (z-score): -0.225
[26]
  glycan array binding signal (z-score): -0.228
[27]
  glycan array binding signal (z-score): -0.236
[28]
  glycan array binding signal (z-score): -0.23
[29]
  glycan array binding signal (z-score): -0.203
[30]
  glycan array binding signal (z-score): -0.214
[31]
  glycan array binding signal (z-score): -0.217
[32]
  glycan array binding signal (z-score): -0.221
[33]
  glycan array binding signal (z-score): -0.228
[34]
  glycan array binding signal (z-score): -0.226
[35]
  glycan array binding signal (z-score): -0.244
[36]
  glycan array binding signal (z-score): -0.226
[37]
  glycan array binding signal (z-score): -0.226
[38]
  glycan array binding signal (z-score): -0.228
[39]
  glycan array binding signal (z-score): -0.245
